Laboratory results: ChEMBL document CHEMBL3988442, “University of Dundee, Small-Polar-MMV Screening Library” (2021)
Out of some 66,000 compounds screened, about 960 (1.5%) showed an effect of 50% or more. What follows is part of a selection rich in strong results, with near analogues and random picks from the rest.

Tested on: Trypanosoma brucei
Assay: Trypanosoma brucei 72 hour study
Format: functional, organism-based
Parameters: scale not given: in the data most compounds retested in dose-response had high values

O=C(NCc1cccs1)[C@H]1CO[C@H]2CCN(C3CCCC3)C[C@H]2C1.O=C(O)C(F)(F)F
Percent Effect (30.3 µM, […]): -53.03%

CCS(=O)(=O)c1ccccc1N1CCC(NC2CCCC2)CC1
Percent Effect (30.3 µM, […]): 22.61%

O=C(Nc1cccnc1)NC1CCN(c2ccccc2OC(F)F)C1 (stereo unspecified)
Percent Effect (30 µM, 30.03 µM): -24.57%

Cc1ccc(-c2ccccc2CC2CNCCNC2=O)c(C)c1.Cl (stereo unspecified)
Percent Effect (30.3 µM, […]): 25.6%

CNC(=O)CC1CCN(Cc2nc(-c3ccc(SC)cc3)oc2C)CC1
Percent Effect (30.3 µM, […]): 15.19%

O=C(NCc1ccccc1-n1cccn1)C1CC2(CCNCC2)CN1 (stereo unspecified)
Percent Effect (30 µM, 30.03 µM): 40.65%

Cc1cc(-c2cnc(NCc3cccnc3)nc2C(C)C)on1
Percent Effect (30 µM, 30.03 µM): 23.42%

COCC(C)NCc1nc(-c2ccc(C)cc2)c(-c2ccccn2)[nH]1 (stereo unspecified)
Percent Effect (30 µM, 30.03 µM): 72.12%

CCOCc1ccc(CNC2=NCCCN2)cc1.I
Percent Effect (30.3 µM, […]): -5.411%

Cc1ccc(-c2cc(C3CCNCC3)nc(C)n2)cc1.Cl
Percent Effect (30.3 µM, […]): 86.87%

Cl.Cn1ccnc1Sc1ccc(N)cn1
Percent Effect (30 µM, 30.03 µM): -0.5458%

O=S(=O)(CCNCc1cc(O)c2cc(F)ccc2n1)N1CCCC1
Percent Effect (30 µM, 30.03 µM): 71.96%

c1ccc(-c2n[nH]c(CCNc3nnc(C4CCC4)o3)n2)cc1
Percent Effect (30.3 µM, […]): 99.86%

CCCS(=O)(=O)N1CCO[C@H]2[C@@H](Oc3cccnc3)CC[C@@H]21.O=C(O)C(F)(F)F
Percent Effect (30.3 µM, […]): -3.605%

CN(C)CCn1ccc2cc(NC(=O)NCc3ncnn3C)ccc21
Percent Effect (30.3 µM, […]): -3.411%

NC1(C(=O)NCC2CCCN(Cc3ccccc3F)C2)CCCC1 (stereo unspecified)
Percent Effect (30 µM, 30.03 µM): -11%

Cc1ccccc1-c1cc(NC(=O)NC2CC2)n(CCO)n1
Percent Effect (30.3 µM, […]): 80.61%

COCCN1C2(CCN(Cc3nccs3)C2)c2ccccc2S1(=O)=O.O=C(O)C(F)(F)F (stereo unspecified)
Percent Effect (30.3 µM, […]): -203.3%

COc1ccc(C(=O)C2CCCN(c3cc(N)ncn3)C2)c(C)c1 (stereo unspecified)
Percent Effect (30.3 µM, […]): 35.59%

Cc1nccn1CCC1CCNCC1.Cl.Cl
Percent Effect (30.3 µM, […]): -19.74%

COc1ccc(C(C)NCCC(N)=O)cc1F (stereo unspecified)
Percent Effect (30 µM, 30.03 µM): -19.58%

CCC1CN(C(=O)c2csc3nc(-c4ccc(Cl)cc4)cn23)CCN1 (stereo unspecified)
Percent Effect (30 µM, 30.03 µM): 66.56%

Cc1ncsc1CN1C[C@@H]2COC[C@]2(C(=O)NCC2CC2)C1.O=C(O)C(F)(F)F
Percent Effect (30 µM, 30.03 µM): -10.84%

CN(C)CC1COCCN1C(=O)C1(c2cccs2)CCCC1.O=CO (stereo unspecified)
Percent Effect (30.3 µM, […]): 99.83%

COc1ccc2c(c1)c(-c1nc(C)ncc1CN)cn2C
Percent Effect (30.3 µM, […]): -32.27%

Cc1cc(C)n(-c2nc(C(=O)NCCN3CCC(C)CC3)cs2)n1
Percent Effect (30.3 µM, […]): 41.67%

O=C(Cc1cccc(F)c1)N1CCc2ncnc(NC3CC3)c2CC1.O=C(O)C(F)(F)F
Percent Effect (30.3 µM, […]): -65.72%

COc1cc(C)c(S(=O)(=O)NCc2cccnc2N(C)C)c(C)c1
Percent Effect (30.3 µM, […]): 6.422%

C1CC(N2Cc3nnn(CC4CC4)c3C(COCC3CC3)C2)C1.O=C(O)C(F)(F)F (stereo unspecified)
Percent Effect (30.3 µM, […]): -49.13%

CC(C)c1ncc(CN2CCC(CO)C2)cn1.O=C(O)CC(O)(CC(=O)O)C(=O)O (stereo unspecified)
Percent Effect (30.3 µM, […]): -24.24%

COCC1CN(c2ccc(C)nn2)Cc2cnn(CC3CCOCC3)c21.O=C(O)C(F)(F)F.O=C(O)C(F)(F)F (stereo unspecified)
Percent Effect (30.3 µM, […]): -39.18%

CCc1nc(C)cc(N2CCCC(C(=O)c3ccc(OC)cc3C)C2)n1 (stereo unspecified)
Percent Effect (30.3 µM, […]): 68.93%

COc1ccnc(NC(=O)c2cscn2)c1
Percent Effect (30 µM, 30.03 µM): 7.926%

Cc1ccc2c(c1)C(NCc1ccccn1)CC2 (stereo unspecified)
Percent Effect (30 µM, 30.03 µM): 31.05%

CC(C)NC(=O)N1CC(=O)c2sc(NC3CCCCC3)nc2C1
Percent Effect (30.3 µM, […]): -21.05%

CCC(C)N(Cc1ccsc1)C(=O)c1ccc2[nH]nnc2c1 (stereo unspecified)
Percent Effect (30 µM, 30.03 µM): 2.149%

COCCN1CCC2(CC1)CCN(Cc1ccccn1)CC2.O=C(O)C(F)(F)F.O=C(O)C(F)(F)F
Percent Effect (30.3 µM, […]): -12.12%

Cc1ccc(NC2CCN(C(=O)c3ccsc3)CC2)nn1
Percent Effect (30 µM, 30.03 µM): -24.89%

Cn1cc(C2CCCN2C(=O)c2cnc(C3CC3)s2)cn1 (stereo unspecified)
Percent Effect (30 µM, 30.03 µM): -42.9%

COCC(=O)N1CCN(Cc2cc(-c3ccncc3)nn2C)CC1
Percent Effect (30.3 µM, […]): -0.9188%

CNc1nc(C2CCCN2C(C)=O)nc2c1CN(CCO)CC2.O=CO (stereo unspecified)
Percent Effect (30.3 µM, […]): 20.17%

Cc1csc(C(Cc2ccsc2)NC(=O)CN(C)Cc2ccccn2)n1.Cl (stereo unspecified)
Percent Effect (30.3 µM, […]): 18.37%

CCCNc1cc(-c2c[nH]nc2C2CCN(C(=O)C3CCC3)C2)ccn1 (stereo unspecified)
Percent Effect (30.3 µM, […]): 99.71%

CC(=O)N1CCC(CCc2ccnc(NC(=O)c3ccccn3)c2)CC1
Percent Effect (30.3 µM, […]): 56.75%

CNS(=O)(=O)Cc1ccc(CNC(=O)c2ccccn2)cc1
Percent Effect (30.3 µM, […]): -17.29% | Percent Effect (10 mM, 10 mM as filed; unlikely as a test dose): -30.84%
